Key:
[1] = target: Mitogen-activated protein kinase 3 (Homo sapiens) (UniProt P27361); conditions: at 1 µM;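 also: values are mean percent inhibition of MAPK3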
[2] = target: SRSF protein kinase 3 (Homo sapiens) (UniProt Q9UPE1); conditions: at 0.1 µM
[3] = target: SRSF protein kinase 3 (Homo sapiens) (UniProt Q9UPE1); conditions: at 1 µM
[4] = target: Mitogen-activated protein kinase 14 (Homo sapiens) (UniProt Q16539); conditions: at 0.1 µM
[5] = target: Mitogen-activated protein kinase 14 (Homo sapiens) (UniProt Q16539); conditions: at 1 µM
[6] = target: Mitogen-activated protein kinase 11 (Homo sapiens) (UniProt Q15759); conditions: at 0.1 µM
[7] = target: Mitogen-activated protein kinase 11 (Homo sapiens) (UniProt Q15759); conditions: at 1 µM
[8] = target: T1, Mitogen-activated protein kinase 13 (Homo sapiens) (UniProt O15264); conditions: at 0.1 µM
T1 sequence (whole entry): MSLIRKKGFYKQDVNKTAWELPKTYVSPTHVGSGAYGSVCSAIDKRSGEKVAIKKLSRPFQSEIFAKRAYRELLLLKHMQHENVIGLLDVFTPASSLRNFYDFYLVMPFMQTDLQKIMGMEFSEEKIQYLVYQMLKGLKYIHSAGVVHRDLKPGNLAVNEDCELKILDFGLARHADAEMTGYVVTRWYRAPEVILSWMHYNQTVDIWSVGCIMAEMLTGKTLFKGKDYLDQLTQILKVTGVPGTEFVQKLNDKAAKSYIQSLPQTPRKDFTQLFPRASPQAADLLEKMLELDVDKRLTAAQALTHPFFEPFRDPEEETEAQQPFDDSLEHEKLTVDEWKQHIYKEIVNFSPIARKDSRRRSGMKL

[9] = target: T1, Mitogen-activated protein kinase 13 (Homo sapiens); conditions: at 1 µM
[10] = target: T2, Mitogen-activated protein kinase 12 (Homo sapiens) (UniProt P53778); conditions: at 0.1 µM
T2 sequence (whole entry): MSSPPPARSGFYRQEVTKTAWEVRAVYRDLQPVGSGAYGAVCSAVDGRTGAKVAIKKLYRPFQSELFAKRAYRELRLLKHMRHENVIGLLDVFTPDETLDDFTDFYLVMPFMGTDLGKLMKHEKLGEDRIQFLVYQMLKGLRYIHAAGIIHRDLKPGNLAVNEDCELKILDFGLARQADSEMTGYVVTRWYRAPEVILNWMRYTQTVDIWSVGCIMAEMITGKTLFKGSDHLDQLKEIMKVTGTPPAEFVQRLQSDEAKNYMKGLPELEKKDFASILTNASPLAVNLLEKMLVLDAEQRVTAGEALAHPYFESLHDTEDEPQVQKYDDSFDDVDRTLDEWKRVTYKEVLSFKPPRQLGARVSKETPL

[11] = target: T2, Mitogen-activated protein kinase 12 (Homo sapiens); conditions: at 1 µM
[12] = target: SRSF protein kinase 1 (Homo sapiens) (UniProt Q96SB4); conditions: at 0.1 µM
[13] = target: SRSF protein kinase 1 (Homo sapiens) (UniProt Q96SB4); conditions: at 1 µM
[14] = target: Phosphatidylinositol 4,5-bisphosphate 3-kinase catalytic subunit alpha isoform (Homo sapiens) (UniProt P42336); conditions: at 0.1 µM
[15] = target: Phosphatidylinositol 4,5-bisphosphate 3-kinase catalytic subunit alpha isoform (Homo sapiens) (UniProt P42336); conditions: at 1 µM
[16] = target: T3, Phosphatidylinositol 4,5-bisphosphate 3-kinase catalytic subunit delta isoform (Homo sapiens) (UniProt O00329); conditions: at 0.1 µM
T3 sequence (whole entry): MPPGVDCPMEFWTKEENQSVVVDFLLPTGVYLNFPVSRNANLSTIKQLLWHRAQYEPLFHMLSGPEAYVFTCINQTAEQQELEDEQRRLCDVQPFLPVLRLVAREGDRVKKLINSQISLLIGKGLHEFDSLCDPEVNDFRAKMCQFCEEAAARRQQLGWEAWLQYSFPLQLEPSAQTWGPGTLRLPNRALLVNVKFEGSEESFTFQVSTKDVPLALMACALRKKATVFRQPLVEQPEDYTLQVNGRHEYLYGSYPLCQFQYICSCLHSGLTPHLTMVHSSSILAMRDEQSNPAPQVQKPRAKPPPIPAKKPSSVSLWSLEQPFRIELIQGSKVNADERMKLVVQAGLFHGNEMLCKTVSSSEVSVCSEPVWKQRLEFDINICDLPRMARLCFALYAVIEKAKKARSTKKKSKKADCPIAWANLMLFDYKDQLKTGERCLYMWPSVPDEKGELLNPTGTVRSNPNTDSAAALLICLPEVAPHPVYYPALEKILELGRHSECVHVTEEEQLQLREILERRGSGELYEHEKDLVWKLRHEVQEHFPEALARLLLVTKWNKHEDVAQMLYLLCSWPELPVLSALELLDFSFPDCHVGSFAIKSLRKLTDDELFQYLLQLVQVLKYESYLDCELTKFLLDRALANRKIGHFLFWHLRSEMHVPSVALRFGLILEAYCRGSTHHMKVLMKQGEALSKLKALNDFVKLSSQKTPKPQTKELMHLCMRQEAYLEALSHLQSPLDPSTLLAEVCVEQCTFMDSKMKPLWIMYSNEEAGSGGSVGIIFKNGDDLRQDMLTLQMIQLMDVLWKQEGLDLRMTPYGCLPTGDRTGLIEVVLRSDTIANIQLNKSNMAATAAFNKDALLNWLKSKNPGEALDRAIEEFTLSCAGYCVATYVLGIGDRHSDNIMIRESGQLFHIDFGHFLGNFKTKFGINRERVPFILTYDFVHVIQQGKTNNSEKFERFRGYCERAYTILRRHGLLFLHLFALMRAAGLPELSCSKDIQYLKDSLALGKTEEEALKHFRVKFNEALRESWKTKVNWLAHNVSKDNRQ

[17] = target: T3, Phosphatidylinositol 4,5-bisphosphate 3-kinase catalytic subunit delta isoform (Homo sapiens); conditions: at 1 µM
[18] = target: Phosphatidylinositol 4-kinase beta (Homo sapiens) (UniProt Q9UBF8); conditions: at 0.1 µM
[19] = target: Phosphatidylinositol 4-kinase beta (Homo sapiens) (UniProt Q9UBF8); conditions: at 1 µM
[20] = target: Sphingosine kinase 1 (Homo sapiens) (UniProt Q9NYA1); conditions: at 0.1 µM;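 also: mean percent inhibition of SPHK1 activity, measured within the GSK PKIS screening panel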
Chain of Sphingosine kinase 1 (Homo sapiens) (Q9NYA1 whole entry): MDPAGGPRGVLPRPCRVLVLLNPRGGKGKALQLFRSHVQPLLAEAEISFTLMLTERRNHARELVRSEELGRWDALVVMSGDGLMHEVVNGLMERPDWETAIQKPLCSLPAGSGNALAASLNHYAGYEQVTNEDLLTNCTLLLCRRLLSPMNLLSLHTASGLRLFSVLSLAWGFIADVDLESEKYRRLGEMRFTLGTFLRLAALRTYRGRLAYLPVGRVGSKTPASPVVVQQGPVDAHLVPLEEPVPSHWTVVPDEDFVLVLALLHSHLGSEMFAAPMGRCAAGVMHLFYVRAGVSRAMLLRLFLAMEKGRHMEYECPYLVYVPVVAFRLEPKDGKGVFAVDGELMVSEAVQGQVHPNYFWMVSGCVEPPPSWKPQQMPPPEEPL

Chain of Phosphatidylinositol 4-kinase beta (Homo sapiens) (Q9UBF8 2-816 limits assumed): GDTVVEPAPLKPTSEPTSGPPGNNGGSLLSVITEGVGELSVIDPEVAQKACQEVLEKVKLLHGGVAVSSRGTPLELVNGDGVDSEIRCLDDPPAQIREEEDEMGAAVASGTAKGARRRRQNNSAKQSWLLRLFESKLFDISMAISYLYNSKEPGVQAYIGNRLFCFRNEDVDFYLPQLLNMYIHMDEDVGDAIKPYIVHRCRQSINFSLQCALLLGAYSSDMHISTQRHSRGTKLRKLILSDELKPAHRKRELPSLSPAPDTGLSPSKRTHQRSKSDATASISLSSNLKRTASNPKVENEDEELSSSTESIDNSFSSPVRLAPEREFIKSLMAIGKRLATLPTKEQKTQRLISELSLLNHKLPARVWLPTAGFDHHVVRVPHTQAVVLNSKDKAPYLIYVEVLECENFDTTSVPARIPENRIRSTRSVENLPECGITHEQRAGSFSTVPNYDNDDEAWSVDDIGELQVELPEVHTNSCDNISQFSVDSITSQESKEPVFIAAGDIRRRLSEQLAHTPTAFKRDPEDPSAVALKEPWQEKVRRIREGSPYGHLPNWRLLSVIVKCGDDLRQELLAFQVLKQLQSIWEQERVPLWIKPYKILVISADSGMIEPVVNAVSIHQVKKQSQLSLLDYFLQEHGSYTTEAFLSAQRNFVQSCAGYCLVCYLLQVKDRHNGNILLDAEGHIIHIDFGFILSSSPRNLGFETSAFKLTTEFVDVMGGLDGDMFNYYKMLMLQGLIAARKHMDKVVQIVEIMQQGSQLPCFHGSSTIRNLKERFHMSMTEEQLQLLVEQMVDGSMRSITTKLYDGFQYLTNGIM
Chain of Mitogen-activated protein kinase 3 (Homo sapiens) (P27361 whole entry): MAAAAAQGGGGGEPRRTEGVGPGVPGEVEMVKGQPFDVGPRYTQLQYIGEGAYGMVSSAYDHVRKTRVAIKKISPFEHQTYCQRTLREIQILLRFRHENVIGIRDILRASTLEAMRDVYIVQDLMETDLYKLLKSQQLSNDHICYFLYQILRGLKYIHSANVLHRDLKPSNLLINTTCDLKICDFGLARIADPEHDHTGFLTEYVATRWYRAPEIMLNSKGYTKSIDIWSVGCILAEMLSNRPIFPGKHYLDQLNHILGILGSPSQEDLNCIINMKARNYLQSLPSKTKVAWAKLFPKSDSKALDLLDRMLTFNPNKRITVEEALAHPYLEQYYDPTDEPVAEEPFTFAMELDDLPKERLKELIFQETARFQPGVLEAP
Chain of Mitogen-activated protein kinase 14 (Homo sapiens) (Q16539 whole entry): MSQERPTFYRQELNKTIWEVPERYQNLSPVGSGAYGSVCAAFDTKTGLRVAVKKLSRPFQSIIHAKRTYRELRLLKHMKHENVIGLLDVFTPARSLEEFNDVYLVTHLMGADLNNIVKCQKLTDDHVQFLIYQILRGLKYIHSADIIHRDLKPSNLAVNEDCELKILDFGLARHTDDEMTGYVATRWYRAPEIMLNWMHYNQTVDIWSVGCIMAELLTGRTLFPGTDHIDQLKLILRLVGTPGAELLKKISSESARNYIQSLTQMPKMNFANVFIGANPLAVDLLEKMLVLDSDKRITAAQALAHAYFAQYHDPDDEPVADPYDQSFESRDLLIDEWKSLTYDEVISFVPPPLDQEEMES
Chain of Mitogen-activated protein kinase 11 (Homo sapiens) (Q15759 whole entry): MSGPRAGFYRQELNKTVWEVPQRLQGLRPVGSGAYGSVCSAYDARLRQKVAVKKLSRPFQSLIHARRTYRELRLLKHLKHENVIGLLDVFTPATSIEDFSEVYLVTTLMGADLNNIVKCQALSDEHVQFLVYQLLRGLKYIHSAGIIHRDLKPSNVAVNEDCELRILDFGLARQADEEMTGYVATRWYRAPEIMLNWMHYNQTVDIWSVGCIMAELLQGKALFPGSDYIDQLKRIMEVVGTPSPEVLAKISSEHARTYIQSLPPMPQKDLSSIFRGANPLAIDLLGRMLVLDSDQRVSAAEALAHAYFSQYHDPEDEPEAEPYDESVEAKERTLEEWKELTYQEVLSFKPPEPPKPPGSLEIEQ
Chain of Phosphatidylinositol 4,5-bisphosphate 3-kinase catalytic subunit alpha isoform (Homo sapiens) (P42336 whole entry, canonical isoform): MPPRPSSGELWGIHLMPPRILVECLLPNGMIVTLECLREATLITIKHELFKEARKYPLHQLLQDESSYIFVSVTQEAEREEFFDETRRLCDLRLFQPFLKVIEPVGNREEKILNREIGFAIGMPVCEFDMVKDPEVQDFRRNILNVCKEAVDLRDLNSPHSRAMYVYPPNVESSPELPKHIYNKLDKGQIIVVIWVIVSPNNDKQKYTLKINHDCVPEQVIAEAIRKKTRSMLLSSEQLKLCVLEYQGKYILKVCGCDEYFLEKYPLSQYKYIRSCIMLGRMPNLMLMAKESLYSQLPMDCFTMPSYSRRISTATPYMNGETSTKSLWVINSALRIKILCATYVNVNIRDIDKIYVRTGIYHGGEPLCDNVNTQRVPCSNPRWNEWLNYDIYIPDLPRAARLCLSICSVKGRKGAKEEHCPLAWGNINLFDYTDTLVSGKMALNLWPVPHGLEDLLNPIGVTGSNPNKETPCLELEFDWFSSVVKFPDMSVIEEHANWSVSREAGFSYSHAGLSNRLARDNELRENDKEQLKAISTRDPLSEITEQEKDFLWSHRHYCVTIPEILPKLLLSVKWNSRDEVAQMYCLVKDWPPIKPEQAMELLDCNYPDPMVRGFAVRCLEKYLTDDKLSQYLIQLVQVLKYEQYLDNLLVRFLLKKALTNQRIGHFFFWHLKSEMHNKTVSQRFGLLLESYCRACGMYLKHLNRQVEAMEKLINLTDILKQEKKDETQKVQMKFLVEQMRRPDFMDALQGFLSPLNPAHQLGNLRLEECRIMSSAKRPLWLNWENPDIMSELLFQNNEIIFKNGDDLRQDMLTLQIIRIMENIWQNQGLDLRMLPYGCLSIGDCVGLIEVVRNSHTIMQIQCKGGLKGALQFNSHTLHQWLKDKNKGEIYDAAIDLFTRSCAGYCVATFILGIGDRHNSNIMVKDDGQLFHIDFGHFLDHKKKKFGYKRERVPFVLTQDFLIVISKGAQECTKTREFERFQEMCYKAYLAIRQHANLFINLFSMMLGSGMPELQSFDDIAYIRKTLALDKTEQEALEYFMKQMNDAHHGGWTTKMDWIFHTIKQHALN
Chain of SRSF protein kinase 3 (Homo sapiens) (Q9UPE1 whole entry): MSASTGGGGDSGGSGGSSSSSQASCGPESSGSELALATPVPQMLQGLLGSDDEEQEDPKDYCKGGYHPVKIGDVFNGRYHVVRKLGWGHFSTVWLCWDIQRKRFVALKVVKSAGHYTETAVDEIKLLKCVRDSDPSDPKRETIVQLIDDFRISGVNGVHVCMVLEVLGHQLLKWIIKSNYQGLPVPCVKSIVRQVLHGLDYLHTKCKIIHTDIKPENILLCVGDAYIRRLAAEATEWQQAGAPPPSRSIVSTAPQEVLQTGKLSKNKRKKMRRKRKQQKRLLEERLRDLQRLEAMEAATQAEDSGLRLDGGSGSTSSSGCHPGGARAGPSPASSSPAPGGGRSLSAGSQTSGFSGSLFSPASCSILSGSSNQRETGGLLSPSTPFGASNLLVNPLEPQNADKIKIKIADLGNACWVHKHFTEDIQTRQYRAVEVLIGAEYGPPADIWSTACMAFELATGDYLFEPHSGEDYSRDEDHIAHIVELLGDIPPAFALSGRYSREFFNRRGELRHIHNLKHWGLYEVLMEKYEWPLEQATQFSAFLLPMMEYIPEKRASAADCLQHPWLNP
Chain of SRSF protein kinase 1 (Homo sapiens) (Q96SB4 whole entry, canonical isoform): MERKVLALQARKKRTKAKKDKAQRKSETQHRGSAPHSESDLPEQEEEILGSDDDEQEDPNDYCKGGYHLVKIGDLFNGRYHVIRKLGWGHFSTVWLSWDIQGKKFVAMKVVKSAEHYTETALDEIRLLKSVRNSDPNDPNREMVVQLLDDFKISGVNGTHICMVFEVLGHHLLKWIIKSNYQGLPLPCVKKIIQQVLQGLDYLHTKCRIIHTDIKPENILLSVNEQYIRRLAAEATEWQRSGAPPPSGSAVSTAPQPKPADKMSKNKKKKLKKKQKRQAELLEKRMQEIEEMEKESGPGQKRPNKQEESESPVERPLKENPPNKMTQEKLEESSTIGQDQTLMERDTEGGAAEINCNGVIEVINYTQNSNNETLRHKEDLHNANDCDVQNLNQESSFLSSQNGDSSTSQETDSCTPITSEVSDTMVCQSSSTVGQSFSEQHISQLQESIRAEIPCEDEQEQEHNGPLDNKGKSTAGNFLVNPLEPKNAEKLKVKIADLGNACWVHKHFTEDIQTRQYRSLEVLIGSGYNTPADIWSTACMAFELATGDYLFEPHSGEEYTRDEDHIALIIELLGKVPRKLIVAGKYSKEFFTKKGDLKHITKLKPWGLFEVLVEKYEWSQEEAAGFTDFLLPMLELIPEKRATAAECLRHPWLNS

Row | SMILES | inhibition [1] [%] | inhibition [2] [%] | inhibition [3] [%] | inhibition [4] [%] | inhibition [5] [%] | inhibition [6] [%] | inhibition [7] [%] | inhibition [8] [%] | inhibition [9] [%] | inhibition [10] [%] | inhibition [11] [%] | inhibition [12] [%] | inhibition [13] [%] | inhibition [14] [%] | inhibition [15] [%] | inhibition [16] [%] | inhibition [17] [%] | inhibition [18] [%] | inhibition [19] [%] | inhibition [20] [%]
1 | COc1cc2c(cc1Nc1nc(Nc3cccc(F)c3C(N)=O)c3cc[nH]c3n1)N(C(=O)CN1CCN(C(C)C)CC1)CC2 | 3.92 | 4.88 | 0.53 | 5.02 | 6.81 | 2.96 | 3.23 | 0.14 | 2.89 | 1.49 | 2.81 | -3.13 | -1.66 | 0.54 | 0.15 | -1.97 | -0.26 | -0.22 | 0.87 | 0.42
2 | CNC(=O)c1ncccc1Nc1nc(Nc2cc3c(cc2OC)CCCN3C(=O)CN(C)C)nc2[nH]ccc12 | 1.38 | 0.37 | 0.84 | 4.75 | 8.76 | 4.41 | 4.4 | 8.55 | 5.64 | 1.94 | 2.94 | -1.98 | -0.43 | 3.55 | 1.58 | 1.46 | 4.15 | -2.24 | 1.56 | 3.95
3 | Cc1nnc(-c2cccc(-c3ccc(C(=O)NCC4CC4)cc3)c2)o1 | 6.64 | -1.05 | -0.94 | 4.85 | 12.2 | 3.66 | 7.35 | 3.76 | 3.54 | 4.5 | 2.67 | -0.9 | 2.29 | 2.25 | 2.72 | -0.87 | -2.41 | -0.63 | -1.44 | -1.27
4 | Cc1ccc(-c2cc3c(NC(=O)C4CC4)ncnc3o2)cc1 | 1.29 | 0.82 | 0.53 | 3.56 | 6.38 | 1.17 | 7.45 | 5.13 | 4.2 | 1.34 | 2.7 | -2.33 | -1.12 | 1.23 | 2.63 | 2.48 | 3.33 | -4.86 | -6.67 | 3.8
5 | CS(=O)(=O)Nc1ccc(-c2ccc3c(NC(=O)C4CC4)n[nH]c3c2)cc1 | 3.17 | 1.14 | -1.76 | 2.35 | 7.21 | 1.53 | 0.3 | 3.39 | 4.07 | 1.3 | 2.05 | -1.28 | -3.34 | 2.67 | 4.34 | 0.92 | 1.63 | -0.54 | -0.98 | 2.34
6 | N#Cc1cccc(Nc2ncc(-c3ccccc3)o2)c1 | 4.14 | -0.78 | 0.7 | 2.24 | 3.69 | 1.51 | 5.93 | -0.16 | 2.33 | 3.74 | 1.79 | -1.82 | 0.42 | 0.88 | -1.04 | -0.63 | -0.04 | -0.3 | -1.82 | 1.65
7 | CC(C)c1ccc(-c2cc(-c3c[nH]nc3-c3ccccn3)ccn2)cc1 | -2.17 | -1.14 | 0.11 | 5.48 | 15.8 | 1.06 | 8.12 | 5.51 | 0.87 | 0.13 | 1.41 | -1.6 | -2.44 | 0.78 | 1.76 | 0.89 | 4.14 | 1.73 | 0.67 | 1.34
